Among all 340,000 compounds or so, about 3,300 (0.97%) were called active. Inconclusive results (about 9%) are left out. The call rests on the fitted dose curve; in most records, active means well fitted inhibition curve with a large enough effect; inconclusive means small, poorly fitted or top-dose-only effect, or effect the other way; inactive means flat fitted curve, though single readings scatter. The list shows a part of the results.
experiment: qHTS Assay for Modulators of miRNAs and/or Inhibitors of miR-21; details: HeLa miR-21-FLuc reporter, luciferase luminescence, 48 h; actives lower the signal; further: nearly all actives have a fitted effect of over 55% in size
Outline: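 HeLa cells stably expressing CMV-driven firefly luciferase with a downstream miR-21 binding sequence, endogenously expressing miR-21, were treated with titrations (up to about 40uM final) for 48 hours at 37 degree Celsius. Luciferase luminescence was read after lysis.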
Potency means the concentration at half of the fitted maximal effect.

Potency, active:
NS(=O)(=O)c1cccc(NC(=O)CCSc2ccccc2Cl)c1 10.4 µM
C/C(=N\Nc1ccc([N+](=O)[O-])cc1)c1ccco1 3.69 µM
Cc1ccc2cc(CCNC(=O)c3cccs3)c(=O)[nH]c2c1 4.14 µM
Nc1nc(CSC(=S)N2CCCCC2)nc(Nc2ccccc2)n1 11.7 µM
COc1ccc(CCN2CCCC(CN(C)C(=O)c3ccoc3)C2)cc1 (centres undefined) 6.56 µM
CCOc1ccc(NC(=O)c2ccccc2SC)cc1 7.36 µM
CC(C)(C)n1cnc2cc(NCc3ccc(Br)cc3)ccc21 4.14 µM
CC(/C=C/c1ccc(OCc2ccccc2)cc1)=N\O 2.07 µM
Cc1ccccc1-c1ncnn1-c1sc2c(c1C#N)CCCCC2 1.31 µM
Cc1cc(C)n2ncc(C(=O)NCCc3ccccc3)c2n1 18.5 µM
COc1ccc2c(c1)O[C@H](c1ccc3c(c1)OCO3)[C@@H](O)C2=O 11.7 µM
Brc1ccccc1/C=N/Nc1ccc2ccccc2n1 1.17 µM
Cc1c(-c2nnc(SCC(=O)Nc3ccccc3F)o2)nnn1-c1ccc(F)cc1 2.93 µM
COc1ccc(-c2c(C)nn(-c3ccccc3)c2N)cc1 5.21 µM
COCCn1c(SCc2nc3ccccc3s2)nc2ccccc21 8.26 µM
O=C(N=C1c2ccccc2CN1c1cccc(Cl)c1)c1cccnc1 4.65 µM
Cc1nn(C(=O)c2cccs2)c(N)c1-c1ccccc1 5.21 µM
CC1=NN(C(=O)c2ccc(C)o2)C(O)(c2ccccc2)C1 (centres undefined) 16.5 µM
COc1cccc(N2CCN(C(=O)c3ccc4nc(N5CCC(C)CC5)sc4c3)CC2)c1 1.47 µM
Cc1cc(O)cc2c(=O)c3ccccc3sc12 16.5 µM
Cn1c(COc2ccc(F)cc2)nc2ccccc21 2.93 µM
O=C(NCC1CCCO1)c1cc(-c2ccccc2F)no1 (centres undefined) 14.7 µM
Cc1ccccc1Nc1nc(N)nc(-c2oc3ccccc3c2C)n1 4.65 µM
COc1ccc(-c2cc(C(=O)NC3CCCC3)no2)cc1 1.17 µM
CC(C)C(=O)NC(=S)Nc1sc2c(c1C(N)=O)CCCC2 6.56 µM
Cc1ccccc1OCc1nc2ccccc2c(=O)n1/N=C/c1ccco1 10.4 µM
Cc1ccccc1-c1nnc(SCc2ccccc2)o1 5.21 µM
Nn1c(COc2ccc(Cl)cc2)nc2ccccc2c1=O 7.36 µM
O=C(NCCCN1CCOCC1)c1cc(-c2ccccc2)on1 18.5 µM
O=C(Nc1ccc(Br)cc1)C1Cc2ccccc2O/C1=N\O (centres undefined) 7.36 µM
Cc1ccccc1OCc1nc2ccccc2c(=O)n1N 16.5 µM
O=C(N/N=C/c1cccc(F)c1)NC1CCCCC1 16.5 µM
CCN(CC)CCCNc1ncnc2c1cnn2-c1ccc(C)c(C)c1 6.56 µM
Fc1ccccc1Nc1nc2ccccc2o1 0.521 µM
COc1ccc(-n2ncc3c(NCCCn4ccnc4)ncnc32)cc1 10.4 µM
Cc1ccccc1NC(=O)c1ccc2ccccc2c1 5.21 µM
CC(C)C(=O)OCC(=O)Nc1ccc(N=Nc2ccccc2)cc1 1.85 µM
COc1ccc(C(=O)Nc2nnc(SCC(=O)Nc3ccc(NC(C)=O)cc3)s2)c(OC)c1 0.0656 µM
Cn1cccc1C(=O)OCc1cc(Cl)cc2c1OCOC2 13.1 µM
CCc1cc2c(=O)n(-c3ccccc3)cnc2s1 13.1 µM
COc1nc(-c2ccccc2)nnc1-c1ccccc1 1.17 µM
Brc1ccccc1-c1nnc(SCc2nc3ccccc3s2)o1 8.26 µM
COc1cccc(CN=C2Nc3ccccc3CS2)c1 4.65 µM
NC(=O)c1ccccc1N/C=C/C(=O)c1cccs1 0.521 µM
COc1ccc(C2=NN(S(C)(=O)=O)C(c3cccs3)C2)cc1OC (centres undefined) 7.36 µM
Nc1c(C(=O)N/N=C/c2cccnc2)cnn1-c1ccccc1 16.5 µM
O=[N+]([O-])c1cccc(-c2ccc(SCc3ccccn3)nn2)c1 6.56 µM
O=C(COC(=O)C1CC1)Nc1ccc(N=Nc2ccccc2)cc1 1.85 µM
CCC(=O)Nc1ccc2c(c1)ncn2-c1ccc(C)cc1 5.21 µM
CCOC(=O)/C(C#N)=C/c1ccc(-c2ccccc2)o1 18.5 µM
COc1ccc(/C=C/C(=O)N(C)C2CCCCC2)cc1Br 9.27 µM
Cc1cccc(-n2ncc3c(NC4CCCCC4)ncnc32)c1 0.414 µM
COc1ccc2cnn(-c3ccc(C)cc3)c(=O)c2c1OC 6.56 µM
CCOC(=O)c1c(C)[nH]c(N=Nc2ccc(C)cc2C)c1C 10.4 µM
CC1CCCC(C)N1C(=O)c1cc(-c2cccs2)on1 (centres undefined) 16.5 µM
Cc1ccc(C(=O)Cn2cnc3ccccc3c2=O)cc1 5.85 µM
Cc1cccc2nc(COc3ccc(Cl)c4cccnc34)cn12 16.5 µM
Cc1ccc2nc(-c3ccc(NC(=O)COc4ccccc4C(C)(C)C)cc3)sc2c1 6.56 µM
Cc1cc(C)nc(S/C=C/C(=O)c2ccccc2F)n1 11.7 µM
Cc1cc(C(=O)Nc2cnc3ccccc3c2)ccc1[N+](=O)[O-] 0.736 µM
CCOC(=O)c1ccc(NC(=O)c2oc3ccc4c(c3c2C)C(=O)CC(C)(CC)O4)cc1 (centres undefined) 0.208 µM
CCn1c(-c2ccc(F)cc2)cnc1SCC(=O)N1CCc2ccccc21 11.7 µM
Cc1nn(-c2ccccc2)c(Cl)c1/C=N/NC(=O)c1ccc(NS(=O)(=O)c2cccs2)cc1 4.14 µM
CN(C)S(=O)(=O)Oc1cccc(C(=O)Nc2ccccc2Cl)c1 8.26 µM
Cc1cccc(CCNc2nc3ccc(C)cc3n3cnnc23)c1 16.5 µM
CN(C(=O)c1ccco1)c1nnc(C23CC4CC(CC(C4)C2)C3)s1 8.26 µM
CCOC(=O)c1c(C)[nH]c(C(=O)OCCOc2ccccc2C)c1C 1.85 µM
COc1ccc(C(=O)Nc2nnc(S(=O)(=O)N3CCC(C)CC3)s2)cc1OC 0.464 µM
Fc1ccc(CSc2ccc(-c3ccco3)nn2)cc1 8.26 µM
C(=N\N=C\c1cccs1)/c1cccs1 5.21 µM
CCc1ccc(CNc2ccc3c(c2)ncn3CC)cc1 5.21 µM
COc1ccccc1C(=O)N=c1sc2c(C)ccc(OC)c2n1C 3.69 µM
O=C(NC(=S)Nc1ccc(Cl)cc1)c1ccccc1 4.65 µM
CCn1cnc2cc(NCc3ccc(C)cc3)ccc21 5.21 µM
Oc1c(/C=N/Nc2cccc3cccnc23)ccc2ccccc12 7.36 µM
Nc1ccccc1C(=O)N/N=C1\C2CN3CCN(C2)CC1(c1ccccc1)C3 7.36 µM
Cc1ccc(SCC(=O)c2ccc[nH]2)cc1 13.1 µM
CC(C)Nc1cc(C(C)(C)C)nc2c(-c3ccccc3)cnn12 6.56 µM
O=C(CC12CCC(CC1)C2)NCc1ccc2c(c1)OCO2 16.5 µM
Cc1ccc(C(=O)O/N=C(\N)c2cccnc2)cc1[N+](=O)[O-] 7.36 µM
Cc1cc(C)cc(NC(=O)c2oc3ccc4c(c3c2C)C(=O)CC(C)(C)O4)c1 0.826 µM
O=C(N/N=C/C(Cl)=C\c1ccccc1)c1ccco1 3.69 µM
CCN(CC)c1nc(C)nc2c1cnn2CCc1ccccc1 5.85 µM
N/C(=N\OC(=O)c1cccs1)c1cccc(Br)c1 8.26 µM
Cc1ccc(CNc2ccc3c(c2)ncn3C(C)C)cc1 3.29 µM
CCOC(=O)C1=NN(c2ccc(Cl)cc2)C(=O)C1 6.56 µM
O=C(NCc1csc(-c2cccs2)n1)C1CCCCC1 5.21 µM
COCC(C)N=C1NN=C(c2c[nH]c3ccccc23)CS1 (centres undefined) 6.56 µM
c1ccc(COc2ccc(CN3CCN(c4ccccn4)CC3)cc2)cc1 6.56 µM
Cc1cc2ncc(-c3ccccc3)nc2cc1C 0.656 µM
CCN(CC)S(=O)(=O)c1ccc2oc(Nc3ccccc3)nc2c1 9.27 µM
O=C(c1ccco1)N1CCc2ccccc21 5.85 µM
COCCCN(C(C)=O)c1nc(-c2ccccc2)cs1 6.56 µM
Cc1cc(=O)[nH]c(N/N=C/c2cc(C)n(-c3ccccc3)c2C)n1 3.29 µM
Cc1noc(NS(=O)(=O)c2ccc(N/C=C/C(=O)c3ccc4c(c3)OCO4)cc2)c1C 9.27 µM
Oc1cccc(Nc2nc(O)c(/C=C3\C=Nc4ccccc43)s2)c1 8.26 µM
O=C(N/N=C/C=C/c1ccccc1)c1ccccn1 5.85 µM
Nc1ccc(C(=O)OCc2nc3ccccc3s2)cc1 16.5 µM
O/N=C/c1ccnc(SCc2ccccc2)n1 10.4 µM
Cc1ccccc1OCC(=O)Nc1ccc2c(c1)OCCO2 6.56 µM
COCCNC(=O)c1ccc2c(c1)ncn2-c1ccc(F)c(F)c1 16.5 µM
Cn1c(CNc2ccc(O)cc2)nc2ccccc21 16.5 µM
Cn1cccc1/C=C1\SC(=O)N(c2ccccc2)C1=O 0.927 µM
Cc1ccc(NC(=O)c2sc3nc(N)c(C#N)cc3c2N)cc1 5.85 µM
Cn1c(CSc2nc3ccccc3s2)nc2ccccc21 4.14 µM
c1csc(CSc2nnc3sc4ccccc4n23)c1 8.26 µM
Cc1occc1C(=O)N/N=C/c1ccc(Br)s1 6.56 µM
CNc1cccc2c1C(=O)c1ccccc1C2=O 11.7 µM
Cc1cs/c(=N\N=C\c2ccc(O)cc2)n1Cc1ccco1 11.7 µM

— PubChem BioAssay AID2289 (National Center for Advancing Translational Sciences (NCATS), 2010)
